Here are results for 10 molecules from PubChem BioAssay (NCI).

Compounds without any hit were thinned out: in the full panel of roughly 79,000, 15% have a hit. Values without a mark were called inactive. Calls of active or inactive are those of the source. Cut-off read from the data, not from the text of the source: active = growth inhibition above about 70%; inactive = the rest.

Experiment [1] is described as follows: NCI Yeast Anticancer Drug Screen. Data for the rad50 strain (AID 155).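 Note: 0% = growth of vehicle-only cultures of the same strain.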 Particulars: S. cerevisiae rad50 strain growth inhibition, hits give high values. In a few lines: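 Yeast carrying a defined DNA repair defect were exposed to test compounds, and growth was compared with vehicle-treated controls to give percent inhibition.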
The nature of experiment [2]: NCI Yeast Anticancer Drug Screen. Data for the mec2-1 strain (AID 157). Particulars: S. cerevisiae mec2-1 strain, hits give high values. In a few lines:
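Mutant yeast (mec2-1) grown with compound; growth inhibition relative to vehicle control reported.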

Experiment [3] is described as follows: NCI Yeast Anticancer Drug Screen. Data for the sgs1 mgt1 strain (AID 161).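 Note: 0% = growth of cultures given vehicle only.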 Particulars: S. cerevisiae sgs1 mgt1 strain, hits give high values. In a few lines:
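Compounds are added to genetically altered yeast, and growth is compared with cultures given vehicle alone to give percent inhibition.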

Experiment [4] can be described thus: NCI Yeast Anticancer Drug Screen. Data for the cln2 rad14 strain (AID 165).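 Note: 0% = growth equal to vehicle treated cultures.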 Particulars: S. cerevisiae cln2 rad14 strain, hits give high values. The method in brief: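 Readout is yeast growth inhibition versus vehicle-treated controls, using a strain with cln2 and rad14 alterations exposed to compound.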
A short description of experiment [5]: NCI Yeast Anticancer Drug Screen. Data for the bub3 strain (AID 167). Particulars: S. cerevisiae bub3 mutant strain, hits give high values. The method in brief: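 Compounds were applied to a genetically altered yeast strain carrying a cell-cycle control defect. Growth inhibition was scored against vehicle-treated controls.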
Experiment [6] can be described thus: NCI Yeast Anticancer Drug Screen. Data for the mlh1 rad18 strain (AID 175). Conditions: S. cerevisiae mlh1 rad18 strain growth inhibition, hits give high values. The method in brief: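 Genetically defined yeast (DNA repair-deficient) exposed to compounds; growth inhibition determined relative to vehicle.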
Setting [7] is: at 5.0 µM (retest, dose inferred, filed as 0.5).
The mark [8] stands for this setting: at 50.0 µM (retest, dose inferred, filed as 5.0).

For the molecule `C=CCOCCC=O`, the growth inhibition in experiment [1] (setting [7]) was 7%; in experiment [1] (setting [8]), 38%; in experiment [1] (at 50.0 µM) it was 45.4%; in experiment [2] (setting [7]), 3%; in experiment [2] (setting [8]), 5%; in experiment [2] (at 50.0 µM), 14.2%. Also, the growth inhibition is 2% in experiment [3] (setting [7]); 4% in experiment [3] (setting [8]); 36% in experiment [3] (at 50.0 µM); 4% in experiment [4] (setting [7]); 2% in experiment [4] (setting [8]); -20.4% in experiment [4] (at 50.0 µM). The growth inhibition in experiment [5] (setting [7]) was 4%; in experiment [5] (setting [8]), -3%; in experiment [5] (at 50.0 µM) it was 47.7%; in experiment [6] (setting [7]), 4%; in experiment [6] (setting [8]), 11%; in experiment [6] (at 50.0 µM), 54.6%.
As to `O=Nc1c2n[nH]c1CCCCCCCCC2`, the growth inhibition in experiment [1] (setting [7]) is 24%; in experiment [1] (setting [8]) it was 99% (active); in experiment [1] (at 50.0 µM), 99.4% (active); in experiment [2] (setting [7]), 45%; in experiment [2] (setting [8]), 99% (active); in experiment [2] (at 50.0 µM) it was 99.4% (active). For the same molecule, the growth inhibition in experiment [3] (setting [7]) is 56%; in experiment [3] (setting [8]), 99% (active); in experiment [3] (at 50.0 µM), 99.5% (active); in experiment [4] (setting [7]), 23%; in experiment [4] (setting [8]) it was 99% (active); in experiment [4] (at 50.0 µM), 99.5% (active). The growth inhibition is 37% in experiment [5] (setting [7]); 99% (active) in experiment [5] (setting [8]); 99.3% (active) in experiment [5] (at 50.0 µM); 75% (active) in experiment [6] (setting [7]); 99% (active) in experiment [6] (setting [8]); 96.8% (active) in experiment [6] (at 50.0 µM).
Take `OC(COc1ccc(Cl)cc1)CN1CCN(c2cccc(Cl)c2)CC1` (stereo not given): the growth inhibition in experiment [1] (setting [7]) was 20%; in experiment [1] (setting [8]) it was 99% (active); in experiment [1] (at 50.0 µM), 95.8% (active); in experiment [2] (setting [7]), 37%; in experiment [2] (setting [8]), 100% (active); in experiment [2] (at 50.0 µM), 93.9% (active). In addition, the growth inhibition in experiment [3] (setting [7]) was 80% (active); in experiment [3] (setting [8]) it was 100% (active); in experiment [3] (at 50.0 µM) it was 98.5% (active); in experiment [4] (setting [7]), 20%; in experiment [4] (setting [8]), 99% (active); in experiment [4] (at 50.0 µM) it was 85.8% (active). Also, the growth inhibition in experiment [5] (setting [7]) is 25%; in experiment [5] (setting [8]), 98% (active); in experiment [5] (at 50.0 µM), 95.5% (active); in experiment [6] (setting [7]), 62%; in experiment [6] (setting [8]), 99% (active); in experiment [6] (at 50.0 µM), 96.3% (active).
Take `OC(c1cc(-c2ccccc2)nc2c(Cl)cc(Cl)cc12)C1CCCCN1` (stereo not given): the growth inhibition is 14% in experiment [1] (setting [7]); 97% (active) in experiment [1] (setting [8]); 99.5% (active) in experiment [1] (at 50.0 µM); 18% in experiment [2] (setting [7]); 92% (active) in experiment [2] (setting [8]); 99.6% (active) in experiment [2] (at 50.0 µM). In addition, the growth inhibition in experiment [3] (setting [7]) is 18%; in experiment [3] (setting [8]), 98% (active); in experiment [3] (at 50.0 µM) it was 99.1% (active); in experiment [4] (setting [7]) it was 3%; in experiment [4] (setting [8]), 98% (active); in experiment [4] (at 50.0 µM), 98.3% (active). For the same molecule, the growth inhibition in experiment [5] (setting [7]) was 2%; in experiment [5] (setting [8]), 99% (active); in experiment [5] (at 50.0 µM), 97.5% (active); in experiment [6] (setting [7]), 11%; in experiment [6] (setting [8]), 96% (active); in experiment [6] (at 50.0 µM), 98.8% (active).
As for `Nc1cccc2c1[nH]c(=O)c1ccccc12`, the growth inhibition in experiment [1] (setting [7]) was 7%; in experiment [1] (setting [8]), 70% (active); in experiment [1] (at 50.0 µM) it was 78.8% (active); in experiment [2] (setting [7]), 5%; in experiment [2] (setting [8]), 31%; in experiment [2] (at 50.0 µM), 64%. In addition, the growth inhibition is 2% in experiment [3] (setting [7]); 33% in experiment [3] (setting [8]); 51.9% in experiment [3] (at 50.0 µM); -4% in experiment [4] (setting [7]); 40% in experiment [4] (setting [8]); 77.9% (active) in experiment [4] (at 50.0 µM). Moreover, the growth inhibition in experiment [5] (setting [7]) was -3%; in experiment [5] (setting [8]), 98% (active); in experiment [5] (at 50.0 µM) it was 75.8% (active); in experiment [6] (setting [7]), 9%; in experiment [6] (setting [8]) it was 97% (active); in experiment [6] (at 50.0 µM) it was 91.2% (active).
Turning to `O=C1C(SCCO)=C(SCCO)C(=O)c2ccccc21`, the growth inhibition in experiment [1] (setting [7]) was 8%; in experiment [1] (setting [8]), 87% (active); in experiment [1] (at 50.0 µM) it was 87% (active); in experiment [2] (setting [7]) it was 20%; in experiment [2] (setting [8]) it was 61%; in experiment [2] (at 50.0 µM), 57.5%. Further, the growth inhibition in experiment [3] (setting [7]) was 16%; in experiment [3] (setting [8]), 66%; in experiment [3] (at 50.0 µM), 66.7%; in experiment [4] (setting [7]), -4%; in experiment [4] (setting [8]) it was 48%; in experiment [4] (at 50.0 µM), 17.8%. Also, the growth inhibition in experiment [5] (setting [7]) is 44%; in experiment [5] (setting [8]), 83% (active); in experiment [5] (at 50.0 µM), 89.3% (active); in experiment [6] (setting [7]), 17%; in experiment [6] (setting [8]) it was 77% (active); in experiment [6] (at 50.0 µM), 93.7% (active).
`CCOC(=O)c1c(NC(=O)CBr)sc(C)c1C`: the growth inhibition was 8% in experiment [1] (setting [7]); 48% in experiment [1] (setting [8]); 21.2% in experiment [1] (at 50.0 µM); -3% in experiment [2] (setting [7]); 64% in experiment [2] (setting [8]); 7.8% in experiment [2] (at 50.0 µM). Also, the growth inhibition is 10% in experiment [3] (setting [7]); 74% (active) in experiment [3] (setting [8]); 32.9% in experiment [3] (at 50.0 µM); 0% in experiment [4] (setting [7]); 18% in experiment [4] (setting [8]); -28.4% in experiment [4] (at 50.0 µM). For the same molecule, the growth inhibition was 5% in experiment [5] (setting [7]); 65% in experiment [5] (setting [8]); 38.1% in experiment [5] (at 50.0 µM); 7% in experiment [6] (setting [7]); 69% in experiment [6] (setting [8]); 21.8% in experiment [6] (at 50.0 µM).
As for `Cc1[nH]c2ccccc2c1C1=CC2(C)Nc3ccccc3C2C(C)(C)C1` (stereo not given), the growth inhibition in experiment [1] (setting [7]) is -4%; in experiment [1] (setting [8]), 26%; in experiment [1] (at 50.0 µM), 90.2% (active); in experiment [2] (setting [7]) it was 2%; in experiment [2] (setting [8]), -1%; in experiment [2] (at 50.0 µM) it was 93.8% (active). Further, the growth inhibition in experiment [3] (setting [7]) is -4%; in experiment [3] (setting [8]) it was 23%; in experiment [3] (at 50.0 µM), 92.3% (active); in experiment [4] (setting [7]), 2%; in experiment [4] (setting [8]), -4%; in experiment [4] (at 50.0 µM), 93.5% (active). Besides, the growth inhibition was 10% in experiment [5] (setting [7]); 79% (active) in experiment [5] (setting [8]); 94.8% (active) in experiment [5] (at 50.0 µM); -1% in experiment [6] (setting [7]); 28% in experiment [6] (setting [8]); 94.7% (active) in experiment [6] (at 50.0 µM).
On to `C(=C/c1cnnc2ccccc12)/c1ccccn1`, for which the growth inhibition in experiment [1] (setting [7]) is 5%; in experiment [1] (setting [8]), 79% (active); in experiment [1] (at 50.0 µM), 67.2%; in experiment [2] (setting [7]) it was 8%; in experiment [2] (setting [8]), 43%; in experiment [2] (at 50.0 µM), 6.2%. Further, the growth inhibition in experiment [3] (setting [7]) was 6%; in experiment [3] (setting [8]), 44%; in experiment [3] (at 50.0 µM), 14.8%; in experiment [4] (setting [7]), 0%; in experiment [4] (setting [8]) it was 42%; in experiment [4] (at 50.0 µM), 45.8%. For the same molecule, the growth inhibition in experiment [5] (setting [7]) was -7%; in experiment [5] (setting [8]) it was 28%; in experiment [5] (at 50.0 µM), -4.45%; in experiment [6] (setting [7]), 1%; in experiment [6] (setting [8]) it was 42%; in experiment [6] (at 50.0 µM), 38.4%.
On to `CCOC(=O)/C(=C/c1ccccc1Br)P(=O)(OCC)OCC`, for which the growth inhibition is 7% in experiment [1] (setting [7]); 39% in experiment [1] (setting [8]); 71.2% (active) in experiment [1] (at 50.0 µM); -6% in experiment [2] (setting [7]); 60% in experiment [2] (setting [8]); 35.8% in experiment [2] (at 50.0 µM). For the same molecule, the growth inhibition in experiment [3] (setting [7]) is -12%; in experiment [3] (setting [8]), 38%; in experiment [3] (at 50.0 µM) it was 41.9%; in experiment [4] (setting [7]), 18%; in experiment [4] (setting [8]) it was 53%; in experiment [4] (at 50.0 µM), 33.5%. The growth inhibition is -2% in experiment [5] (setting [7]); 85% (active) in experiment [5] (setting [8]); 61.3% in experiment [5] (at 50.0 µM); -18% in experiment [6] (setting [7]); 74% (active) in experiment [6] (setting [8]); 30% in experiment [6] (at 50.0 µM).
